Assay outcomes: PubChem BioAssay, National Center for Advancing Translational Sciences (NCATS)
Sampled rows, rich in hits. Any-hit rate of the full collection: about 15%.
Sm TGR inh: inhibitors of Schistosoma mansoni thioredoxin glutathione reductase | Potency, µM (top dose mostly 114 µM), usual class: inhibitors | AID 485364 | purified TGR, DTNB reduction, TNB absorbance 405 nm | Q962Y6 | 360,000 tested, 3% active; also: nearly all actives have a fitted effect of over 60% in size
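Kinetic colorimetric format: TGR-catalysed, NADPH-driven DTNB reduction monitored via TNB absorbance. Enzyme dispensed at 20 nM; compound exposure 15 min at room temperature before reaction start.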
HCMV inh: inhibitors of human cytomegalovirus; HFF cells, HCMV-luciferase reporter, 72 h; active compounds read low; activity change, negative = inhibition, % at 57.5 µM; 410,000 tested, 4.5% active; in the data active = activity change below about -60%; inconclusive = no clear call, values can overlap the other calls; inactive = above about -39%
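Luciferase read-out from HCMV-luciferase-infected HFFs (MOI 1 PFU/cell) 72 h post infection at 37C; compounds added after 16 h cell attachment; activity normalized between buffer-only basal and Salinomycin (10uM) inhibitor controls.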
SARS PLP yeast: blocks SARS-CoV papain-like protease in a yeast assay | 330,000 tested, 0.19% active | S. cerevisiae expressing SARS-CoV PLpro, growth rescue | Potency, µM (highest dose often 32.9 µM), most hits filed as activators; calls by dose curve; also: nearly all actives have a fitted effect of over 55% in size
Pf growth 48h: inhibits P. falciparum growth in the first generation, 48 h. 310,000 tested, 5.9% active. AID 504832. P. falciparum luciferase growth in erythrocytes, 48 h. Potency, µM (top dose mostly 28.7 µM), most hits filed as inhibitors
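Firefly luciferase activity from engineered P. falciparum reports growth; inhibitors lower the luminescent signal. Cultures contained 2% hematocrit erythrocytes at 0.1% final parasitemia.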
Pf growth 96h: P. falciparum growth inhibition at 96 hours; AID 504834; Potency, µM (highest dose often 28.7 µM), most hits filed as inhibitors; P. falciparum luciferase reporter growth, 96 h; 320,000 tested, 6.9% active
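Compounds incubated with erythrocytes infected by luciferase-expressing P. falciparum (2% hematocrit, 0.05% parasitemia final) for 96 hours, 37 C in 5% CO2. Growth inhibition scored as decreased luciferase luminescence.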
HCV inh: inhibitors of hepatitis C virus infection. AID 651820. Potency, µM (doses to about 41.8 µM), actives largely listed as inhibitors. 340,000 tested, 3.4% active. Huh7.5.1 HCVcc-Cre infection, luciferase reporter, 44 h
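Infectious HCVcc-Cre (~0.5 moi) was added to cells just after compound, with cells seeded 4 h earlier at 1,000 per well. Luciferase activity after 44 h culture reported infection; substrate was incubated 15 min at room temperature before reading.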
Numbers stand for hits; [ ] = another dose, or the depositor's remark. Unless noted, calls follow the shape of the dose curve; as a rule, active = well fitted curve in the direction sought with a large enough effect; inconclusive = small, poorly fitted or top-dose-only effect, or another doubt; inactive = no such curve, though single readings can be large; an effect the other way counts as inactive or inconclusive.

Screening Cc1ccccc1N/C(=C(/C(Cl)=C(Cl)Cl)[N+](=O)[O-])n1nnc2ccccc21 returned Sm TGR inh 14.1µM, HCMV inh inactive, Pf growth 48h inactive, Pf growth 96h inconclusive and HCV inh inconclusive.
`O=C(NCCc1ccccn1)c1ccc(OC2CCN(CCc3ccccc3)CC2)cc1` gave Sm TGR inh inactive, HCMV inh inactive, SARS PLP yeast inactive, Pf growth 48h inactive, Pf growth 96h inactive and HCV inh inactive.
O=C(Nc1cccc(S(=O)(=O)N2CCCCC2)c1)C1CC(=O)N(c2ccc3c(c2)OCCO3)C1 (configuration not stated) was read as Sm TGR inh inactive, HCMV inh inactive, SARS PLP yeast inactive, Pf growth 48h inconclusive, Pf growth 96h inconclusive and HCV inh 13µM.
Screening O=S(=O)(NCCc1ccccc1)c1ccc(Br)cc1 returned Sm TGR inh inactive, HCMV inh inactive, SARS PLP yeast inactive, Pf growth 48h inactive, Pf growth 96h 13µM and HCV inh inactive.
For CN(C)S(=O)(=O)n1cc(/C=C(\NC(=O)c2ccccc2F)C(=O)N2CCCCC2)c2ccccc21 the results were HCMV inh -97.
`CCOC(=O)C1(Cc2cccc(Cl)c2)CCCN(C(=O)c2cccnc2)C1` (configuration not stated) gave Sm TGR inh inactive, HCMV inh inactive, SARS PLP yeast inactive, Pf growth 48h inactive, Pf growth 96h 4.7µM and HCV inh inactive.
C/C(=N\Nc1nc(Cl)c(Cl)cc1Cl)c1ccc(S(=O)(=O)NCc2ccco2)cc1 was read as Sm TGR inh inactive, HCMV inh inconclusive, SARS PLP yeast inactive, Pf growth 48h inactive, Pf growth 96h inactive and HCV inh 6.31µM.
`O=C(c1ccco1)N(Cc1cc2ccccc2[nH]c1=O)CC1CCCO1` (configuration not stated) gave Sm TGR inh inactive, HCMV inh inactive, SARS PLP yeast inactive, Pf growth 96h inactive and HCV inh inactive.
Screening Cc1ccccc1OCc1occc1C(=O)Nc1cccc(-n2cnnn2)c1 returned Sm TGR inh inactive, HCMV inh inactive, SARS PLP yeast inactive, Pf growth 48h inconclusive, Pf growth 96h inconclusive and HCV inh inconclusive.
`CCCCC1Cc2[nH]c(=S)[nH]c(=O)c2C(c2ccc(Cl)cc2)O1` (configuration not stated) gave HCMV inh inactive.
`CC(=O)c1ccc(NC(=O)CSc2nnc(-c3ccco3)c(-c3ccco3)n2)cc1` gave Sm TGR inh 2.8µM, HCMV inh inactive, SARS PLP yeast inactive, Pf growth 48h inactive, Pf growth 96h inactive and HCV inh inconclusive.
`Cc1cccc(N2CCN(C(=O)Nc3ccc(F)cc3)CC2C)c1` (configuration not stated) gave Sm TGR inh inactive and HCMV inh inactive.
Screening COc1ccc(OC)c(-c2noc(N3CCN(c4cc(C)ccc4C)CC3)n2)c1 returned Sm TGR inh inactive and HCMV inh inactive.
N#CCC(=O)Nc1ccc(C(=O)N2CCN(S(=O)(=O)c3ccc4ccccc4c3)CC2)cc1 was read as Sm TGR inh inactive, HCMV inh inconclusive, SARS PLP yeast inactive, Pf growth 48h 15µM, Pf growth 96h inconclusive and HCV inh inactive.
`COCCNC(=O)CSc1nnc2[nH]c(=O)cc(C)n12` gave Sm TGR inh inactive and HCMV inh inactive.
`Cc1cccc(-n2nnc(-c3nc(-c4ccccc4)no3)c2N)c1C` gave Sm TGR inh inactive and HCMV inh inactive.
Screening CCCCC(=O)Nc1cccc(NC(=O)c2cccnc2Cl)c1 returned Sm TGR inh inactive, HCMV inh inactive, SARS PLP yeast inactive, Pf growth 48h inactive, Pf growth 96h inactive and HCV inh inactive.
CN1OC[C@@H]2COc3ccc4ccccc4c3[C@@H]21 was read as Sm TGR inh inactive, HCMV inh inactive, SARS PLP yeast inactive, Pf growth 48h 13.1µM, Pf growth 96h inactive and HCV inh inactive.
